Measured values from PubChem BioAssay (EPA / NIEHS).
Records with an inconclusive call do not appear. The source made the active and inactive calls. Rule for the calls: active = hit-call score of the fitted dose curve at least 0.9, where 1 is the maximum; inconclusive = response in the unintended direction; inactive = score below 0.9.

read-out: organic anion transporter (SLCO1B1), SLCO1B1 (gene 10599); assay: CLD_SLCO1B1_48hr: CellzDirect (CLD) Gene Expression Assay for organic anion transporter (SLCO1B1) at 48 hours (AID 2283707)
Description: CLD_48hr is a cell-based, multiplexed-readout assay that uses hepatocyte, a human liver primary cell, with measurements taken at 48 hours after chemical dosing in a 96-well plate.CLD_SLCO1B1_48hr is one of 16 assay component(s) measured or calculated from the CLD_48hr assay. It is designed to make measurements of mRNA induction, a form of inducible reporter, as detected with chemiluminescence signals by Quantitative Nuclease Protection Assay (qNPA) technology.Data from the assay component CLD_SLCO1B1_48hr was analyzed at the endpoint, CLD_SLCO1B1_48hr, in the positive analysis fitting direction relative to DMSO as the negative control and baseline of activity. Using a type of inducible reporter, gain-of-signal activity can be used to understand changes in the reporter gene as they relate to the gene SLCO1B1. Furthermore, this assay endpoint can be referred to as a primary readout. To generalize the intended target to other relatable targets, this assay endpoint is annotated to the transporter intended target family, where subfamily is organic anion transporter.
Human hepatocyte cultures were treated daily for two consecutive days with fresh dosing solutions containing appropriate concentrations of the 320 ToxCast chemicals (chemical identities were blinded to CellzDirect and other ToxCast collaborators), vehicle control (0.2% DMSO), and positive control inducers as summarized in Table 1. Due to the large number of treatment groups and chemicals examined, the ToxCast chemicals were divided into two groups (spanning two independent cultures of hepatocytes from separate donor preparations (Hu778: ToxCast plates 1 and 2; Hu776: ToxCast plates 3 and 4). Each preparation of human hepatocyte cultures was treated with respective vehicle control, medium only control, set of six positive controls/reference chemicals for the five hepatic receptor pathways, and a subset of eight of the ToxCast chemicals (indoxacarb, pyrithiobac-sodium, norflurazon, cyhalofop-butyl, methomyl, thiram, acetochlor, and propiconazole). These replicate data, coupled with internal replicates designed within the blinded ToxCast chemical library, provided additional data to evaluate interindividual differences between hepatocyte preparations and their potential impact on chemical profiles.Cell morphology and integrity were evaluated using phase-contrast microscopy as an indicator of hepatocyte cell health (Tyson & Green, 1987). Cultures for each treatment group (i.e., media, vehicle [0.2% DMSO], positive control inducers [multiple concentrations], and the ToxCast chemicals [multiple concentrations]) were observed and cell morphology was assessed relative to vehicle control cultures at each harvest time point (0, 6, 24, or 48 h). […] Images were evaluated at the conclusion of the study to assess changes in cell integrity and account for the effects of chemical exposure on uncharacteristic changes in concentration-dependent gene expression profiles. The results from these determinations of apparent cytotoxicity were annotated (yes/no) alongside the corresponding qNPA data for reference.At the conclusion of each treatment period, hepatocyte cultures (96-well) were washed with 1 volume of HBSS, lysed by addition of 25 ul ArrayPlate lysis buffer (HTG, Tucson, AZ), and 70 ul/well of Denaturation Oil, denatured by incubation at 95C for 10 min, and frozen at approximately -70C until analysis by nuclease protection assay (qNPA) (Roberts et al., 2007). For qNPA analysis, cell lysates were thawed at 50C for approximately 30 min, qNPA probes were added, and samples were incubated at 95C for 10 min to begin the detection process by denaturing the target RNA, dissociating the duplexes and secondary structure hybridization. At the conclusion of the hybridization period, S1 nuclease reagent was added to each sample to digest all nonprotected nucleotides at 50C for 60-90 min. […]

Compound	outcome
CCCN(CCC)c1c([N+](=O)[O-])cc(S(N)(=O)=O)cc1[N+](=O)[O-]	inactive
COC(=O)N(OC)c1ccccc1COc1ccn(-c2ccc(Cl)cc2)n1	inactive
Oc1ccccc1-c1ccccc1	inactive
COc1nc(C)nc(NC(=O)NS(=O)(=O)c2ccccc2Cl)n1	inactive
CS/C(C)=N/OC(=O)N(C)SN(C)C(=O)O/N=C(\C)SC	inactive
COC(=O)C(C)Oc1ccc(Oc2ccc(Cl)cc2Cl)cc1 (stereo not drawn)	inactive
COC(=O)c1ccccc1C(=O)OC	inactive
O=C(O)c1nc(Cl)ccc1Cl	inactive
COP(N)(=O)SC (stereo not drawn)	inactive
CCNc1nc(Cl)nc(NC(C)C)n1	inactive
Fc1ccc(Oc2ccnc3cc(Cl)cc(Cl)c23)cc1	inactive
COc1nc(C)nc(NC(=O)NS(=O)(=O)c2ccccc2CCC(F)(F)F)n1	inactive
CCNc1nc(Cl)nc(NCC)n1	inactive
COP(=S)(OC)Oc1nc(Cl)c(Cl)cc1Cl	inactive
COc1cnc(OC)n2nc(NS(=O)(=O)c3c(OCC(F)F)cccc3C(F)(F)F)nc12	inactive
CC(C)(C)c1ccc(CSc2cnn(C(C)(C)C)c(=O)c2Cl)cc1	inactive
COc1nc(NC(C)C)nc(NC(C)C)n1	inactive
CCCCOC(=O)c1ccccc1C(=O)OCCCC	inactive
